The conditions of test [1]: Ebola virus entry assay, green fluorescence channel.
For test [2] the following is noted: Ebola virus entry assay, blue channel fluorescence.
The conditions of test [3]: Ebola virus entry assay, ratio channel.
The conditions of test [4]: Ebola virus entry assay, reporter ratio channel; Channel type: primary.
The conditions of test [5]: Ebola virus entry assay, green channel fluorescence.
The nature of test [6]: qHTS assay for measurement of the activity of small molecule inhibitors on Zika virus induced Caspase-3 activity in human iPSC derived neural progenitor cells (hNPCs) (AID 1224857; active = well fitted inhibition curve with a large enough effect; note: % of control where 0% means no effect; nearly all actives have a fitted effect of over 65% in size). To be noted: hNPCs ZIKV-induced caspase-3/7, Caspase-Glo luminescence, 6 h; series mostly up to 45.7 µM. The gist of the method:
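hNPCs seeded 350 cells/well, cultured 16–20 h; compounds added 1 h before ZIKV (2 FFU/cell), 37 C 6 h. Caspase-Glo 3/7 luminescence after 30 min RT; % inhibition from induction scaled to uninfected (0%) and infected (100%) wells.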
On the technique in general: qHTS replaces the single test concentration by a dilution series.

A short description of test [7]: qHTS assay for measurement of the activity of small molecule inhibitors on Zika virus induced Caspase-3 activity in human astrocytoma cells (AID 1224859; active = well fitted inhibition curve with a large enough effect;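 note: plate controls were ZIKV-infected untreated cells for no effect and uninfected cells for full effect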). To be noted: SNB-19 ZIKV-induced caspase-3/7, luminescence, 6 h; series mostly up to 45.7 µM. An outline of the steps:
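Luminescence read-out (Caspase-Glo 3/7, 30 min RT) of caspase activity in SNB-19 cells infected 6 h with ZIKV, 2 FFU/cell, after 1 h compound pretreatment; % inhibition from induction normalised to uninfected (0%) and infected (100%) wells.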

The source of these data is PubChem BioAssay (NCATS).

SMILES strings stand for the structures. A number with no mark means an inactive call. Records with an inconclusive call do not appear. For some of these results: Measured potencies and affinities stand elsewhere. Active and inactive are the calls of the source. Unless noted, the rule behind the calls is not given here.
Throughout, for efficacy: 0% is about no effect.

On to `Cc1cccc(N(C)C(=S)Oc2ccc3c(c2)C2CCC3C2)c1` (stereo not given), for which the efficacy in test [1] was 40.9%. In addition, the concentration at half-maximal activity (AC50) in test [2] and in test [4] was 39.8 µM (active) throughout. Also, the result in test [3] was inactive.

In the case of `CN1CCc2cc(Cl)c(O)cc2[C@H]2c3ccccc3CC[C@@H]21`, in test [1], the efficacy was 24%. In addition, the AC50 in test [2] is 25.1 µM (active); in test [3] it was 17.8 µM (active); in test [4] it was 17.8 µM (active). For the same molecule, the molecule was called inactive in test [5] and in test [7]. The Potency entry in test [6] is “inactive”.

As to `C[n+]1cc2c3c(ccc2c2ccc4cc5c(cc4c21)OCO5)OCO3`, the efficacy in test [1] was -149%. The AC50 in test [2], in test [3] and in test [4] was 17.8 µM (active) in each case.

Consider `CN(C)C(=S)SSC(=S)N(C)C`, for which the efficacy in test [1] is -47%. Moreover, the half-maximal activity concentration (AC50) in test [2], in test [3] and in test [4] was 1.26 µM (active) each time. Moreover, the result in test [5] and in test [7] was inactive.

For the molecule `Sc1ccccc1Cl`, the efficacy in test [1] was 41.3%. Moreover, the outcome in test [2], in test [3], in test [5], in test [4] and in test [7] was inactive.

Turning to `O=C(CBr)Nc1ccc(Cl)cc1C(=O)c1ccccc1F`, the efficacy in test [1] is 28%. In addition, the concentration at half-maximal activity (AC50) in test [2], in test [3] and in test [4] was 17.8 µM (active) throughout. In addition, the molecule was classed as inactive in test [5] and in test [7]. Moreover, the Potency result in test [6] is “inactive”.

As for `C[C@]12CC[C@H]3[C@@H](CCC4=CC(=O)CC[C@@H]43)[C@@H]1CC[C@@H]2O`, in test [1], the efficacy was -8.66%. Moreover, the molecule was classed as inactive in test [2], in test [3], in test [5], in test [4] and in test [7]. The Potency result in test [6] is “inactive”.

Regarding `COc1ccc2c3c1O[C@H]1[C@@H](O)C=C[C@H]4[C@@H](C2)N(C)CC[C@@]341`, the efficacy in test [1] was 44%. Also, the AC50 in test [2] was 28.2 µM (active); in test [4] it was 31.6 µM (active). For the same molecule, the outcome in test [3], in test [5] and in test [7] was inactive. For the same molecule, the Potency entry in test [6] is “inactive”.

`CC[C@]1(O)CC[C@H]2[C@@H]3CCC4=CCCC[C@@H]4[C@H]3CC[C@@]21C`: the efficacy in test [1] was 22.6%. The AC50 was 17.8 µM (active) in test [2], 15.8 µM (active) in test [3] and 15.8 µM (active) in test [4]. Moreover, the outcome in test [5] and in test [7] was inactive. Further, the Potency entry in test [6] is “inactive”.

A word on the AC50: it is the midpoint of the concentration-response curve, whichever way the signal moves.
